In the supplement of paper PMC6607015:
Structures can show the parent of a compound that is named as a salt.

Columns and labels:
Details in all cases: compound concentration in added solution (µM; 5 µl added to 20 µl cells): 10; 18 h
A431 [1] = experiment: LBPA endosome anti-LBPA integrated intensity (sum per cell), Z-score; higher = more LBPA staining
Summary of the method: (§1)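 In duplicate 384-well imaging plates, 3,500 HeLa MZ or A431 cells in 20 µl per well were seeded onto 5 µl of 10 µM compound solution. The cells were incubated for 18 h, fixed in 4% PFA and stained with 6C4 anti-LBPA antibody, filipin, propidium iodide and CellTracker green before four 20× images were acquired per well. Values are AcuityXpress-normalised Z-scores of per-cell integrated LBPA or filipin intensity, obtained by MetaXpress segmentation over the whole cell or in LBPA endosomes.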

HeLa MZ [2] = experiment: as above
Summary of the method: as §1

A431 [3] = experiment: whole-cell filipin (free cholesterol) integrated intensity, Z-score; higher = more cholesterol staining
Summary of the method: as §1

HeLa MZ [4] = experiment: as above
Summary of the method: as §1

A431 [5] = experiment: filipin (cholesterol) integrated intensity within LBPA endosomes, Z-score; higher = more cholesterol in LBPA endosomes
Summary of the method: as §1

HeLa MZ [6] = experiment: as above
Summary of the method: as §1

Structure (SMILES)	LBPA endosome anti-LBPA integrated intensity (z-score) (A431 [1])	LBPA endosome anti-LBPA integrated intensity (z-score) (HeLa MZ [2])	whole-cell filipin (z-score) (A431 [3])	whole-cell filipin (z-score) (HeLa MZ [4])	filipin (z-score) (A431 [5])	filipin (z-score) (HeLa MZ [6])
CN1CCN(CCCN2c3ccccc3Sc3ccc(S(=O)(=O)N(C)C)cc32)CC1 [Thioproperazine dimesylate]	2.72	1.97	0.546	-0.109	2.28	2.33
O=C1CCc2ccc(OCCCCN3CCN(c4cccc(Cl)c4Cl)CC3)cc2N1 [Aripiprazole]	3.32	2.8	2.88	2.45	3.23	4.07
O=C(Nc1ccccc1)OCC(CN1CCCCC1)OC(=O)Nc1ccccc1 (stereo not given) [Diperodon hydrochloride]	1.44	2.96	0.922	-0.386	1.23	1.1
CNC(=C[N+](=O)[O-])NCCSCc1csc(CN(C)C)n1 [Nizatidine]	-0.247	-0.223	0.149	-0.639	-0.347	-0.405
CC[C@]12CCCN3CCc4c(n(c5ccccc45)[C@@](O)(C(=O)OC)C1)[C@@H]32 [Vincamine]	-0.234	0.384	-0.552	-1.23	-0.453	-0.216
NC[C@H]1CC[C@H](C(=O)O)CC1 [Tranexamic acid]	-0.452	-0.543	-0.422	-0.896	-0.524	-0.663
CCOC(=O)C1=C(COCCN)NC(C)=C(C(=O)OC)C1c1ccccc1Cl (stereo not given) [Amlodipine]	1.97	0.223	0.774	0.736	2.32	1.8
COC(=O)[C@@H]1[C@H]2C[C@H]3c4[nH]c5ccccc5c4CCN3C[C@@H]2CC[C@@H]1O [Yohimbine hydrochloride]	-0.468	-0.264	-0.685	-0.575	-0.434	-0.333
NCc1ccc(S(N)(=O)=O)cc1 [Mafenide hydrochloride]	-0.472	-0.546	-0.682	-0.536	-0.471	-0.44
Cc1c(O)c(=O)n(-c2ccccc2)n1C [Antipyrine, 4-hydroxy]	-0.407	-0.193	-0.48	0.114	-0.485	-0.43
CN(Cc1cnc2nc(N)nc(N)c2n1)c1ccc(C(=O)N[C@@H](CCC(=O)O)C(=O)O)cc1 (racemic) [Amethopterin (R,S)]	-0.376	2.61	0.379	2.03	-0.749	-0.934
O=C1CCC(N2C(=O)c3ccccc3C2=O)C(=O)N1 (stereo not given) [Thalidomide]	-0.476	-0.403	-0.887	-1.09	-0.544	-0.68
CCN[C@H]1CN(CCCOC)S(=O)(=O)c2sc(S(N)(=O)=O)cc21 [Brinzolamide]	-0.542	-0.00126	-0.549	-0.378	-0.517	-0.377
C#CCN(C)CCCOc1ccc(Cl)cc1Cl [Clorgyline hydrochloride]	-0.292	0.155	-1.09	-0.252	-0.435	-0.359
CC[N+](C)(C)Cc1ccccc1Br [Bretylium tosylate]	-0.568	-0.254	-0.37	-0.522	-0.5	-0.561
CC(=O)SCC(Cc1ccccc1)C(=O)NCC(=O)OCc1ccccc1 (stereo not given) [Racecadotril]	-0.747	-1.18	-0.139	-0.415	-0.589	-0.468
C/C(=C(\CCOP(=O)(O)O)SC(=O)c1ccccc1)N(C=O)Cc1cnc(C)nc1N [Benfotiamine]	-0.532	-0.653	-0.469	-0.157	-0.411	-0.31
Nc1nc2c(ncn2COC(CO)CO)c(=O)[nH]1 [Ganciclovir]	-0.282	0.382	-0.0797	0.0803	-0.332	-0.411
CN[C@@H]1[C@H](O[C@H]2[C@H](O[C@H]3[C@H](O)[C@@H](O)[C@H](NC(=N)N)[C@@H](O)[C@@H]3NC(=N)N)O[C@@H](C)[C@]2(O)CO)O[C@@H](CO)[C@H](O)[C@H]1O [Dihydrostreptomycin sulfate]	-0.602	-1.07	-1	-0.938	-0.56	-0.704
Cc1ccc(S(=O)(=O)NC(=O)NN2CCCCCC2)cc1 [Tolazamide]	-0.639	-1.11	-0.852	-0.547	-0.571	-0.672
CN(C)CCN1C(=O)c2ccccc2N(C)c2ccccc21 [Dibenzepine hydrochloride]	-0.357	0.481	-0.676	-0.7	-0.373	0.00611
CCc1cc(C(N)=S)ccn1 [Ethionamide]	-0.517	-0.148	-0.588	0.221	-0.493	-0.459
N[C@@H](Cc1ccc(O)c(O)c1)C(=O)O [Levodopa]	-0.339	-0.518	-0.462	-0.115	-0.332	-0.358
CC(C)NC[C@H](O)COc1ccc(CC(N)=O)cc1 [(S)-(-)-Atenolol]	-0.484	0.0669	-0.593	-0.509	-0.513	-0.661
COc1ccc(CC2c3cc(OC)c(OC)cc3CC[N+]2(C)CCC(=O)OCCCCCOC(=O)CC[N+]2(C)CCc3cc(OC)c(OC)cc3C2Cc2ccc(OC)c(OC)c2)cc1OC (stereo not given) [Atracurium besylate]	-0.229	-0.154	-0.0896	-0.584	-0.0589	0.0777
